According to PubChem BioAssay (NCI):
Compounds without any hit were thinned out: in the full panel of roughly 83,000, 20% have a hit.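 Step 1: grow cells in 96-well plates. Step 2: add test compound at a single concentration. Step 3: incubate 48 h. Step 4: record percent growth.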 Calls of active or inactive are those of the source. The calls were made as follows: active = growth percent below 10; inactive = the rest.

These compounds were tested on HCC-2998 colon (assay: NCI-60 one-dose screen, 48 h (100 = growth as untreated, 0 = no growth, -100 = all killed)). Conditions: 10 µM.

Structure (SMILES)	growth
CCOC(=O)Nc1ccc2c(c1)C(=O)N(CCOC)c1ccccc1O2	55.3% (inactive)
COc1ccc(Nc2ccnc(N3CCN(c4ccnc5cc(Cl)ccc45)CC3)n2)cc1	15.8% (inactive)
O=C(c1ccccc1)C(Nc1ccccc1)c1ccccc1 (stereo not drawn)	101% (inactive)
Cc1ccc(/C=C2\CN(Cc3cn(CCNc4ccnc5cc(Cl)ccc45)nn3)C/C(=C\c3ccc(C)cc3)C2=O)cc1	-91% (active)
C[C@]12CC[C@H]3[C@@H](CC=C4C[C@@H](O)CC[C@@]43C)[C@@H]1CC[C@@H]2C(=O)C/C=N/O	94.1% (inactive)
Cc1ccccc1[P+](Cc1ccccc1)(c1ccccc1)c1ccccc1	16.5% (inactive)
COc1ccccc1Cn1cc2c(c1-c1ccccc1)CCc1cnoc1-2	81% (inactive)
Clc1cc(Cl)c(OCCCCCCN2CCNCC2)c(Cl)c1	-34% (active)
Cc1c(C(=O)N[C@H](CO)Cc2ccccc2)[nH]c2ccc(Cl)cc2c1=O	94.4% (inactive)
CC(C)C(C)C(N)C(=O)O (stereo not drawn)	101% (inactive)
CCn1nc(-c2ccccn2)c2cccnc2c1=S	72.4% (inactive)
COc1cc(CSc2nc3ccc(Cl)cc3c(=O)n2Cc2ccccc2)cc(OC)c1OC	50.1% (inactive)
C[C@H](NC(=O)[C@@H]1CSSC[C@@H](NC(=O)Cc2nc3ccccc3cc2O)C(=O)NCC(=O)N1C)c1ccccc1	94.9% (inactive)
CCOC(=O)[C@@H](Cc1ccccc1)NC(=O)c1[nH]c2ccc(Cl)cc2c(=O)c1C	87.6% (inactive)
O=C(Nc1cccc(Cl)c1)OCC(COC(=O)Nc1cccc(Cl)c1)(COC(=O)Nc1cccc(Cl)c1)[N+](=O)[O-]	36.9% (inactive)
O=C1/C(=C/c2ccc(O)cc2)Oc2ccc(Cl)cc21	101% (inactive)
COc1cc(/C=C/C(=O)c2cc(-c3ccc(F)cc3)ccc2O)cc(OC)c1OC	93.1% (inactive)
COc1ccc(C(=O)n2nc(CC(=O)NCc3ccccc3)nc2N)cc1	104% (inactive)
COc1cc(/C=C/C(=O)c2cc(-c3ccc(C(F)(F)F)cc3)ccc2O)cc(OC)c1OC	94.6% (inactive)

Structure (SMILES)	growth
CN(C1c2ccccc2Oc2ccccc21)S(=O)(=O)c1cc(Cl)ccc1Cl	84.3% (inactive)
O=C1CC(c2cccc(-c3cccnc3)c2)=Nc2ccc(Br)cc2N1	74.8% (inactive)
COc1ccc(-c2oncc2-c2cc(OC)c3c(c2)OCO3)cc1	56% (inactive)
Cc1ccc([P+](Cc2ccc([N+](=O)[O-])cc2)(c2ccc(C)cc2)c2ccc(C)cc2)cc1	31.3% (inactive)
COc1ccc(C2=NNC(c3sc(Cl)nc3Cl)C2)cc1 (stereo not drawn)	72.1% (inactive)
COc1ccccc1CNCCCN1C(=O)c2ccc3c4c(ccc(c24)C1=O)C(=O)N(CCCNCCNCCCN)C3=O	14.7% (inactive)
C[C@@H]1C(=O)N(C[C@H](Cc2ccccc2)NC(=O)OCc2ccccc2)[C@]1(Cc1ccccc1)C(=O)OCc1ccccc1	71% (inactive)
Cc1cccc2c(Nc3ccc(NS(C)(=O)=O)cc3)c3ccc([N+](=O)[O-])cc3nc12	-30.6% (active)
O=C(Cn1ccc(=O)[nH]c1=O)c1ccc([N+](=O)[O-])o1	111% (inactive)
CC1(C)CCc2cc(-c3ccn(S(=O)(=O)c4ccc(Cl)cc4)n3)ccc2O1	94.3% (inactive)
COc1cc(-c2nc(-c3nnc(-c4cccnc4)o3)c3ccccn23)cc(OC)c1OC	99.9% (inactive)
NCCNc1ccc2cc(-c3nc4ccccc4[nH]3)c(=O)oc2c1	97.9% (inactive)
Nc1cc2c(cc1Cl)-c1ccc(Cl)cc1C2=O	101% (inactive)
C[n+]1c(/C=C/c2c[nH]c3ccccc23)ccc2ccccc21	75.6% (inactive)
N#C/C(=C\N1C(=O)/C(=C/c2cccc([N+](=O)[O-])c2)SC1=S)c1nc2ccccc2s1	100% (inactive)
COC(=O)C1(C(=O)OC)C2C(=O)C3C(C21)C3(C(=O)OC(C)(C)C)C(=O)OC(C)(C)C (stereo not drawn)	112% (inactive)
COc1ccc(/C(=C/c2cc(OC)c(OC)cc2[N+](=O)[O-])C(=O)O)cc1	107% (inactive)
O=CNc1c(Cl)cc2c(c1Cl)Cc1cc([N+](=O)[O-])ccc1-2	92.5% (inactive)
CCCCCC(CCC)COC(=O)c1ccc(OC)cc1 (stereo not drawn)	99.5% (inactive)
